Source: PubChem BioAssay (NCATS)
Inconclusive results are not listed. A number with no mark means an inactive call. Calls of active or inactive are those of the source. Unless noted, calls come from the whole dose curve; as a rule, active = well fitted curve in the direction sought with a large enough effect; inconclusive = small, poorly fitted or top-dose-only effect, or another doubt; inactive = no such curve, though single readings can be large; an effect the other way counts as inactive or inconclusive.

Test system: not listed separately
Assay: qHTS to identify inhibitors of the type 1 interferon - major histocompatibility complex class I in skeletal muscle: primary screen against the NCATS Mechanism Interrogation Plate v5.0 (MIPE) Libary (AID 1347411); note: nearly all actives have a fitted effect of over 65% in size; note: potency is the fitted concentration of half-maximal effect;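 for activity change, negative = inhibition: plate controls were vehicle for no effect and reference inhibitor for full effect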
Details: iHSKM cells + IFN-b, HiBiT-tagged MHC-I luminescence, 24 h; series mostly up to 45.8 µM; activity change, negative = inhibition: at the top concentration
Summary of the method: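 Cells were genome-edited human myoblasts carrying a HiBit tag on endogenous HLA-B. They were treated with IFN-beta (4.0 ng/ml) and titrated compounds (top 46 uM) for 24 hrs before lytic HiBiT detection.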
With `O=C1C=CC[C@@H]2[C@H]3CCCN4CCC[C@@H](CN12)[C@@H]34` the “activity change, negative = inhibition” value was -11.7%. In the case of `CN[C@@H]1Cc2cccc3[nH]c(=O)n(c23)C1`, the “activity change, negative = inhibition” value is reported as 3.71%. For `CC(=O)Nc1ccc(OC[C@](C)(O)C(=O)Nc2ccc([N+](=O)[O-])c(C(F)(F)F)c2)cc1`, the “activity change, negative = inhibition” value was -4.39%. With `CCN(CC)C(=O)c1ccc(C2=CC3(CCNCC3)Oc3cccc(O)c32)cc1` the “activity change, negative = inhibition” value was -34.6%. For `CN1[C@H]2CC(O)C[C@H]1[C@H]1O[C@H]12` (some centres undefined), the “activity change, negative = inhibition” value was 22.5%. For `C#CC1(O)CCC2C3CCC4=CC(=O)CCC4(C)C3CCC21C` (centres undefined), the “activity change, negative = inhibition” value was -12.1%. For `Cc1ccccc1-n1c(Cn2cnc3c(N)ncnc32)nc2cccc(C)c2c1=O`, the “activity change, negative = inhibition” value was -7.46%. In the case of `CCN1C[C@]2(OC(=O)c3ccccc3NC(C)=O)CC[C@H](OC)[C@@]34[C@H]5CC6[C@@H](OC)C[C@](O)(C(C[C@@H]23)[C@@H]14)[C@@]5(O)[C@@H]6OC`, the “activity change, negative = inhibition” value is reported as 14.9%. For `O=S(=O)(F)Cc1ccccc1`, the “activity change, negative = inhibition” value was -4.65%. In the case of `O=c1cccc2n1CC1CNC[C@H]2C1`, the “activity change, negative = inhibition” value is reported as -0.833%. In the case of `CCNC(=O)CC1N=C(c2ccc(Cl)cc2)c2cc(OC)ccc2-n2c(C)nnc21` (centres undefined), the “activity change, negative = inhibition” value is reported as -16.7%. For `O=C(O)CNC(=O)c1c(O)c2ccccc2n(Cc2ccccc2)c1=O`, the “activity change, negative = inhibition” value was -19.4%. For `CCOC(=O)Nc1ccc(NCc2ccc(F)cc2)cc1N`, the “activity change, negative = inhibition” value was -28%. With `C[C@](O)(COc1ccc(C#N)cc1)C(=O)Nc1ccc(C#N)c(C(F)(F)F)c1` the “activity change, negative = inhibition” value was -17.2%. For `COC1=C[C@@H]2[C@@H]3Cc4ccc(OC)c(O)c4[C@]2(CCN3C)CC1=O`, the “activity change, negative = inhibition” value was -0.772%. In the case of `Cc1ccccc1-n1c(Cn2ncc3c(N)ncnc32)nc2cccc(C)c2c1=O`, the “activity change, negative = inhibition” value is reported as 2.37%. For `Clc1ccccc1C(c1ccccc1)(c1ccccc1)n1cccn1`, the “activity change, negative = inhibition” value was -21.7%. With `C[C@]12CC[C@@H]3[C@@H](CCC4=CC(=O)CC[C@@H]43)[C@@H]1CC[C@@H]2OC(=O)CCc1ccccc1` the “activity change, negative = inhibition” value was 0.252%. For `CC(C)[C@]12O[C@H]1[C@@H]1O[C@]13[C@]1(O[C@H]1C[C@H]1C4=C(CC[C@@]13C)C(=O)OC4)[C@@H]2O`, the Potency was 0.0829 µM (active). In the case of `O=C(N[C@@H](COc1ccc2[nH]c(=O)[nH]c2c1)c1ccccc1)c1cccn(Cc2ccc(F)c(F)c2)c1=O`, the “activity change, negative = inhibition” value is reported as -18.3%. For `CCc1c(C(=O)C(N)=O)c2c(OCC(=O)O)cccc2n1Cc1ccccc1`, the “activity change, negative = inhibition” value was 0.129%. For `c1ccc2c(CN3CCNCC3)cccc2c1`, the “activity change, negative = inhibition” value was 14.5%. In the case of `O=c1[nH]c2ccc(Cl)cc2c(N[C@@H]2CN3CCC2CC3)c1-c1nc2ccccc2[nH]1`, the Potency is reported as 4.66 µM (active). In the case of `O=c1[nH]c2ccccc2n1C1CCN(Cc2ccc(-c3[nH]c4cc5ncnc5cc4nc3-c3ccccc3)cc2)CC1`, the “activity change, negative = inhibition” value is reported as -6.52%. In the case of `CCCC[N+]1(C)[C@H]2CC(OC(=O)[C@H](CO)c3ccccc3)C[C@H]1[C@H]1O[C@H]12` (some centres undefined), the “activity change, negative = inhibition” value is reported as 0.736%. In the case of `O=C(Oc1ccc([N+](=O)[O-])cc1)N1CCC(C(O)(c2ccc3c(c2)OCO3)c2ccc3c(c2)OCO3)CC1`, the “activity change, negative = inhibition” value is reported as 0.0666%. With `C[C@]12CC[C@H]3[C@@H](CCC4=CC(=O)CC[C@@]43C)[C@H]1CC[C@H]2OC(=O)CCC1CCCC1` the “activity change, negative = inhibition” value was -28.2%.

Target: Protein phosphatase 1D (Homo sapiens) (UniProt O15297)
Sequence (O15297 whole entry, looked up): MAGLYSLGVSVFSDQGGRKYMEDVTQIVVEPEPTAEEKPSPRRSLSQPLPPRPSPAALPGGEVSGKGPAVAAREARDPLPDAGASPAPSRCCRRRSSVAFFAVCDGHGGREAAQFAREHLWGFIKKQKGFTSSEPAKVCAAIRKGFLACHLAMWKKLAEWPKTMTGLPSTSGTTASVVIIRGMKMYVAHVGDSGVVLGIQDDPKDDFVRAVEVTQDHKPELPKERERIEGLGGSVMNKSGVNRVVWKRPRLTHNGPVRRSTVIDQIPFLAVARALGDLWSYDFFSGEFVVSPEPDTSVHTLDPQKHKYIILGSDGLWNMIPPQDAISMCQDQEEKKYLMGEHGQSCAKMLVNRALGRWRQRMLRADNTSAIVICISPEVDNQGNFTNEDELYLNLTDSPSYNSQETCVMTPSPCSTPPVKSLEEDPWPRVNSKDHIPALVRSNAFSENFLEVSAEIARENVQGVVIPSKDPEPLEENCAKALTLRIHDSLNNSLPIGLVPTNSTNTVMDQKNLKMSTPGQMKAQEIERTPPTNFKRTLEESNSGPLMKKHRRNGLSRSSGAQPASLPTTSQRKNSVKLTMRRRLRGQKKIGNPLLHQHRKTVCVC
Assay: RapidFire Mass Spectrometry qHTS Assay for Modulators of WT P53-Induced Phosphatase 1 (WIP1) (AID 1347424);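 note: amount of dephosphorylated VEPPL-S-QETFS peptide product formed by WIP1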; note: potency is the fitted concentration of half-maximal effect;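 for activity change, negative = inhibition: plate controls were DMSO wells for no effect and GSK830371 inhibitor control at 10 µM for full effect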
Details: WIP1 dephosphorylation of phosphopeptide, RapidFire MS; series mostly up to 128 µM; activity change, negative = inhibition: at the top concentration
Summary of the method: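 WIP1 (10 nM final) was preincubated 1 h at room temperature with compounds in Tris-HCl pH 7.5, 30 mM MgCl2, TCEP, EGTA, BSA; 2 uM VEPPL-pS-QETFS phosphopeptide was added for 5 min, quenched with formic acid, and dephosphorylated product quantified by RapidFire MS.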
For `CN[C@@H](C)[C@H](O)c1ccccc1`, the “activity change, negative = inhibition” value was 8.9% [at 63 µM]. In the case of `CCCCCCCCCCCCCCCC[N+](C)(C)C`, the “activity change, negative = inhibition” value is reported as 34.6% [at 63 µM]. With `CO/C=C(/C(=O)OC)c1ccccc1Oc1cc(Oc2ccccc2C#N)ncn1` the “activity change, negative = inhibition” value was 10.3%. For `Nc1ccc(N=Nc2ccccc2)cc1`, the “activity change, negative = inhibition” value was -29.1%. With `CC(=O)[O][Hg][c]1ccccc1` the Potency was 28.2 µM (active). In the case of `CCCCCCCCCC(CC)c1ccc(S(=O)(=O)O)cc1` (centres undefined), the Potency is reported as 1 µM (active). In the case of `O=C(O)CCCOc1ccc(Cl)cc1Cl`, the “activity change, negative = inhibition” value is reported as -24.9%.

Target: Protein phosphatase 1D (Homo sapiens) (UniProt O15297)
Assay: Rhodamine-PBP qHTS Assay for Modulators of WT P53-Induced Phosphatase 1 (WIP1) (AID 1347425); note: % of control where 0% means no effect
Details: recombinant WIP1, Rhodamine-PBP phosphate fluorescence, real-time; series mostly up to 116 µM; activity change, negative = inhibition: at the top concentration
Summary of the method: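 5 nM WIP1 + 10 uM Rh-PBP, 50 mM Tris pH 7.5, 30 mM MgCl2, 1 mM TCEP, 0.1 mM EGTA, BSA; cpds pinned, 1 hr RT; + 10 uM phosphopeptide; fluorescence 1-min reads x 11 min; delta = f1 - f0.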
With `CN[C@@H](C)[C@H](O)c1ccccc1` the “activity change, negative = inhibition” value was 3.17% [at 57.5 µM]. In the case of `CCCCCCCCCCCCCCCC[N+](C)(C)C`, the “activity change, negative = inhibition” value is reported as 1.7% [at 57.5 µM]. With `Nc1ccc(Cl)cc1N` the “activity change, negative = inhibition” value was -25.5%. With `CO/C=C(/C(=O)OC)c1ccccc1Oc1cc(Oc2ccccc2C#N)ncn1` the “activity change, negative = inhibition” value was 49%. With `O=C(O)CCCOc1ccc(Cl)cc1Cl` the “activity change, negative = inhibition” value was -7.65%.

Test system: not listed separately
Assay: Primary qHTS for inhibitors of SARS-S pseudo-typed particle cell entry (AID 1479145; calls by dose curve; note: nearly all actives have a fitted effect of over 45% in size; for activity change, negative = inhibition: % is set by controls: 0 for no effect and ±100 for the full control effect)
Details: SARS-S pseudotyped particle cell entry, luciferase reporter; series mostly up to 57.1 µM; activity change, negative = inhibition: at the top concentration; outcome: at the top concentration
For `CC(C)(C)c1nnc(NS(=O)(=O)c2ccccc2)s1`, the “outcome” value was “inactive”. In the case of `CN1[C@@H]2CC[C@H]1CC(OC(=O)C(O)c1ccccc1)C2` (some centres undefined), the “outcome” value is reported as “inactive”. In the case of `N#C/C(=C1\SCC(c2ccccc2Cl)S1)n1ccnc1` (centres undefined), the “activity change, negative = inhibition” value is reported as -3.25%.

Test system: not listed separately
Assay: Primary qHTS for Huh7 cytotoxicity: counterscreen for inhibitors of MERS-S pseudotyped particle cell entry (AID 1479147; calls by dose curve; note: potency is the fitted concentration of half-maximal effect; for activity change, negative = cytotoxicity: % is set by controls: 0 for no effect and ±100 for the full control effect)
Details: cell viability read-out; series mostly up to 57.1 µM; activity change, negative = cytotoxicity: at the top concentration; outcome: at the top concentration
In the case of `CCCCCCCCCCCCCCCC[N+](C)(C)C`, the “activity change, negative = cytotoxicity” value is reported as -5.72%. With `CC(C)(C)c1nnc(NS(=O)(=O)c2ccccc2)s1` the “activity change, negative = cytotoxicity” value was -25.1%. With `CN1[C@@H]2CC[C@H]1CC(OC(=O)C(O)c1ccccc1)C2` (some centres undefined) the “activity change, negative = cytotoxicity” value was 2.57%. For `N#C/C(=C1\SCC(c2ccccc2Cl)S1)n1ccnc1` (centres undefined), the “activity change, negative = cytotoxicity” value was -7.13%. For `CC(=O)[O][Hg][c]1ccccc1`, the Potency was 3.98 µM (active).

Test system: not listed separately
Assay: Primary qHTS for inhibitors of MERS-S pseudo-typed particle cell entry (AID 1479149; calls by dose curve; note: nearly all actives have a fitted effect of over 60% in size; note: potency is the fitted concentration of half-maximal effect)
Details: MERS-S pseudotyped particle entry, luciferase; series mostly up to 57.1 µM; activity change, negative = inhibition: at the top concentration; outcome: at the top concentration
For `CC(C)(C)c1nnc(NS(=O)(=O)c2ccccc2)s1`, the “outcome” value was “inactive”. In the case of `CN1[C@@H]2CC[C@H]1CC(OC(=O)C(O)c1ccccc1)C2` (some centres undefined), the “outcome” value is reported as “inactive”. With `N#C/C(=C1\SCC(c2ccccc2Cl)S1)n1ccnc1` (centres undefined) the “outcome” value was “inactive”. With `CC(=O)[O][Hg][c]1ccccc1` the Potency was 2.24 µM (active).

Test system: not listed separately
Assay: Primary qHTS for Vero E6 cytotoxicity: counterscreen for inhibitors of SARS-S pseudo-typed particle cell entry (AID 1479150; calls by dose curve; note: potency is the fitted concentration of half-maximal effect; for activity change, negative = cytotoxicity: % is set by controls: 0 for no effect and ±100 for the full control effect)
Details: cell viability; series mostly up to 57.1 µM; activity change, negative = cytotoxicity: at the top concentration; outcome: at the top concentration
With `CN1[C@@H]2CC[C@H]1CC(OC(=O)C(O)c1ccccc1)C2` (some centres undefined) the “activity change, negative = cytotoxicity” value was 1.8%. With `N#C/C(=C1\SCC(c2ccccc2Cl)S1)n1ccnc1` (centres undefined) the “outcome” value was “inactive”. For `CC(=O)[O][Hg][c]1ccccc1`, the Potency was 10 µM (active).
